The full list was thinned out, with hits kept by preference.
Dicer processing – human Dicer pre-microRNA cleavage inhibition | Q9UPY3 | cat-ELCCA pre-miR-21 Dicer processing, chemiluminescence; stronger effect = higher value | z-score at 25 µM | 47,000 tested, 6% active; in the data active means z-score above about 3, passing the limit was not always enough;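 further: plate controls were vehicle for no effect and no enzyme for full effect; higher signal means more uncleaved substrate so more Dicer inhibition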
Active calls of the source: *.

SMILES | Dicer processing
C[C@]12CCC(=O)C=C1CC[C@@H]1[C@@H]2CC[C@@]2(C)[C@H]1CC[C@]2(O)C(=O)CO | 3.3*
N/C(=N\O)c1cccc(-n2cccc2)c1 | -0.1
COc1ccc2nc(SCCN3CCCCC3)[nH]c2c1 | 2.1
Cc1cc2c(cc1C)[n+](C)cn2CC(O)COc1cccc(Cl)c1 (stereo not given) | -0.27
O=C(O)c1cc(Cl)ccc1S(=O)c1ccccc1CO (stereo not given) | -0.67
COC(=O)c1cc2c(N)c(C#N)sc2nc1C(OC)OC | -1.1
Cc1coc(C)c1C(=O)CC1(O)C(=O)N(Cc2ccccc2)c2ccc(Br)cc21 (stereo not given) | 3.8*
O=C(Oc1cccc2[nH]ccc12)c1ccc(C(F)(F)F)cc1 | -0.51
CCOc1cc(C2Nc3ccccc3-c3cc(C)nn32)ccc1O (stereo not given) | 0.18
CCOc1cc(CNc2ncc(-c3ccc(Br)cc3)n2C)ccc1O | 3.4*
Nc1ccc(C(=O)c2ccccc2C(=O)O)cc1[N+](=O)[O-] | -0.36
CC(C)Cc1nc(SCC(=O)c2ccccc2)n[nH]1 | -0.18
COc1ccc(-c2[nH]c(SC)nc(=S)c2C#N)cc1 | -2
Cn1ncc2c(NC3CCCCC3)ncnc21 | 0.96
Oc1cccc(Nc2nc(-c3cccnc3)cs2)c1 | -0.29
COc1ccc(Nc2nc(Cl)nc(Nc3ccc(OC)cc3)n2)cc1 | -0.67
CCOc1cc(C2C(C(=O)OC)=C(C)NC3=C2C(=O)CC(c2ccc(OC)cc2)C3)ccc1O (stereo not given) | 2.1
O=C1SC(Nc2ccc(Br)cc2)C(=O)N1Cc1ccccc1 (stereo not given) | 2.5
CC1(C)Cc2c(c(N3CCCC3)nc3sc4c(N5CCOCC5)ncnc4c23)CO1 | -0.03
c1ccc2c(c1)nc(NCc1ccc3c(c1)OCO3)n2CCN1CCOCC1 | -0.44
Cc1ccc(CNCc2ccc3c(c2)OCO3)s1 | -0.56
O=C(OCCNc1ccc([N+](=O)[O-])cn1)c1cc2ccccc2oc1=O | 1.8
O=C(NC1CC1)c1cc2n(n1)C(C(F)(F)F)CC(c1ccco1)N2 (stereo not given) | -0.56
O=C1SC(Nc2ccccc2F)C(=O)N1c1ccccc1 (stereo not given) | 3.4*
Clc1ccccc1-c1nnc2sc(/C=C/c3ccccc3)nn12 | 1.3
SMILES | Dicer processing
CC(C)COC(=O)NC(C)C(=O)O (stereo not given) | -0.02
O=C(NC(=O)c1ccc(C(F)(F)F)cc1)NN1CCCCCC1 | -2.5
COc1ccc(-c2cc3c(=O)oc4ccccc4c3[nH]2)cc1 | 4*
COCCCNC(=S)N/N=C/c1ccc[nH]1 | -3.9
COc1ccc(OCc2nc3ccccc3[nH]2)cc1 | 1.1
CCCCCn1c(SCc2ncc(C(F)(F)F)cc2Cl)n[nH]c1=O | -0.65
COc1cc(C2C(C#N)=C(N)Oc3n[nH]c(C)c32)ccc1OCc1ccccc1Cl (stereo not given) | -9
COc1cccc(C2C3=C(CCCC3=O)Nc3nc(-c4cccc(Cl)c4)nn32)c1OC (stereo not given) | 0.72
Cc1ccc(-c2nn3c(C)nnc3s2)cc1NC(=O)CC(C)C | 2
CCOc1nc2c(c(-c3ccc(OC)cc3)c1C#N)Cc1ccccc1-2 | -1.6
O=C1C=C(NC2Cc3ccccc3C2)CC(c2cccc(Cl)c2)C1 (stereo not given) | -0.95
O=C(Nc1ccc(Cl)cc1Cl)c1cccnc1Sc1cccc(Cl)c1 | 5.5
O=C1Oc2ccc(Br)cc2CC1C(=O)N1CCCCC1 (stereo not given) | 8.3
CC1=CC(C)(C)N(C(=O)Nc2ccccc2)c2ccccc21 | 3.5*
O=C(NCCN1CCOCC1)c1cc2nc3c(c(C(F)(F)F)n2n1)CCc1ccccc1-3 | 4.3*
CC1CN(c2nc3ccccc3nc2SCC(=O)NCC2CCCO2)CC(C)O1 (stereo not given) | 1
O=S1(=O)N=C(Nc2ccccc2Br)c2ccccc21 | 1.7
Cn1c2c(c(=O)n(C)c1=O)CN(CCCn1ccnc1)CN2 | 0.99
N/C(CS(=O)(=O)Cc1ccco1)=N\OC(=O)c1ccc(Cl)cc1 | 4.8*
N#CCCN(Cc1ccccc1)S(=O)(=O)c1ccc(F)cc1 | -0.74
NC(=S)N/N=C1\CCOc2ccc3ccccc3c21 | -0.98
S=C1CC(c2ccccc2)Sc2ccccc2N1 (stereo not given) | 0.9
COc1ccc(NC(=O)c2cc(C(F)(F)F)cc(C(F)(F)F)c2)cn1 | 0.19
CCOC(=O)N1CCN(CC(O)COc2c(C)cc(C)cc2C)CC1 (stereo not given) | 3.3*
Cc1cc2ncc(-c3ccnc(=S)[nH]3)c(C)n2n1 | -0.88
SMILES | Dicer processing
CSc1n[nH]c(-c2ccc(C(F)(F)F)cc2)n1 | 3.1
CSC1=C(C#N)C(c2cccc(Oc3ccccc3)c2)CC(=O)N1 (stereo not given) | 1
COC(=O)c1ccc(Oc2nc(N(C)C)nc(N(C)C)n2)cc1 | -0.06
Clc1nc(NCCN2CCOCC2)nc(N2CCC(Cc3ccccc3)CC2)n1 | 0.1
O=C(CSc1ncn[nH]1)Nc1ccc(F)cc1 | -0.99
CCOc1cccc(=O)c2c(C)n(-c3ccc(C)cc3)c(C)c12 | 1.3
CSc1nc(C)nc(N/C=C(\C#N)C(=O)c2ccccc2Cl)n1 | -0.58
Nc1nonc1-n1nnc(C(=O)O)c1-c1ccc(C2CCCCC2)cc1 | 0.92
CCCNC(=S)N1CCC(C(=O)c2ccc(C)cc2)CC1 | -0.7
CCCc1cc(=O)[nH]c(SCC(=O)Nc2ccc(F)c(Cl)c2)n1 | 3.1*
CNC[C@H](O)c1cccc(O)c1 | -0.43
Cc1c(NC(=O)CCCC(=O)O)c(=O)n(-c2ccccc2)n1C | -0.59
CC(=O)CSc1n[nH]c(CN2c3ccccc3Sc3ccccc32)n1 | 3.5*
COc1ccc(C2Oc3ccccc3C3CC(c4ccccc4O)=NN32)cc1O (stereo not given) | 1.6
Fc1ccc(N=C/C=C/C=C/Nc2ccc(F)cc2)cc1 | 3.1*
Oc1ccccc1/C=N/C(/N=C/c1ccccc1O)c1ccccc1O | 0.33
CCCOC(=O)CSc1nnc(-c2ccc(N(C)C)cc2)o1 | -1.4
Nc1ccc(-c2nc3cc4ccccc4cc3[nH]2)cc1 | 4*
CC1=C(C(=O)OCC2CCCO2)C(c2cccc(O)c2)C2=C(CC(C)(C)CC2=O)N1 (stereo not given) | 3.1*
Cc1c(S(=O)(=O)Oc2ccccc2Cl)sc2ccc(Cl)cc12 | -0.86
Cc1ccc(-c2cc(Cc3cccn3-c3ccc(Cl)cc3)c(=O)[nH]n2)cc1 | 3.8*
CN(/N=C/c1ccc(Cl)cc1)c1cnn(C)c(=O)c1Cl | 1.3
CCc1c(C#N)c(SCC(=O)NCc2ccc3c(c2)OCO3)nc2c1C(=O)CC(C)(C)C2 | -0.1
CC1(C)CC(=O)C2=C(C1)Nc1ncnn1C2c1cccc(O)c1 (stereo not given) | -0.16
Cc1ccccc1NC(=O)C(C(F)(F)F)C(F)(F)F | 1.6
Cc1nnc(SCc2nc(-c3ccc(Cl)cc3)no2)n1-c1ccccc1 | 0.62
O=C1C2C3c4ccccc4C(C(=O)O)(c4ccccc43)C2C(=O)N1Cc1ccccc1 (stereo not given) | 1.6
CCN(CC)CCn1c(C)nc2ccccc21 | -0.35
COc1ccc(C2c3c(oc4ccccc4c3=O)C(=O)N2c2ccccn2)cc1 (stereo not given) | 4.1*
COc1ccc(S(=O)(=O)NCCCC(=O)O)cc1 | 3.1*

Assay outcomes as filed in PubChem BioAssay.
